Where “and” joins values, the source holds several entries; their conditions need not be identical. Equal entries are not always repeated. Hit rate of the full screen: of about 190,000 compounds, about 6,900 (3.6%) were called active. No stated cut-off is given here; in the data, active means inhibition above about 50%; inactive means the rest. The entries come from a sample that favours actives as a whole. Some compounds were tested as several samples or in several runs, with calls that do not always agree.

Sequence of Huntingtin (Homo sapiens) (P42858 whole entry, looked up, stated change not applied): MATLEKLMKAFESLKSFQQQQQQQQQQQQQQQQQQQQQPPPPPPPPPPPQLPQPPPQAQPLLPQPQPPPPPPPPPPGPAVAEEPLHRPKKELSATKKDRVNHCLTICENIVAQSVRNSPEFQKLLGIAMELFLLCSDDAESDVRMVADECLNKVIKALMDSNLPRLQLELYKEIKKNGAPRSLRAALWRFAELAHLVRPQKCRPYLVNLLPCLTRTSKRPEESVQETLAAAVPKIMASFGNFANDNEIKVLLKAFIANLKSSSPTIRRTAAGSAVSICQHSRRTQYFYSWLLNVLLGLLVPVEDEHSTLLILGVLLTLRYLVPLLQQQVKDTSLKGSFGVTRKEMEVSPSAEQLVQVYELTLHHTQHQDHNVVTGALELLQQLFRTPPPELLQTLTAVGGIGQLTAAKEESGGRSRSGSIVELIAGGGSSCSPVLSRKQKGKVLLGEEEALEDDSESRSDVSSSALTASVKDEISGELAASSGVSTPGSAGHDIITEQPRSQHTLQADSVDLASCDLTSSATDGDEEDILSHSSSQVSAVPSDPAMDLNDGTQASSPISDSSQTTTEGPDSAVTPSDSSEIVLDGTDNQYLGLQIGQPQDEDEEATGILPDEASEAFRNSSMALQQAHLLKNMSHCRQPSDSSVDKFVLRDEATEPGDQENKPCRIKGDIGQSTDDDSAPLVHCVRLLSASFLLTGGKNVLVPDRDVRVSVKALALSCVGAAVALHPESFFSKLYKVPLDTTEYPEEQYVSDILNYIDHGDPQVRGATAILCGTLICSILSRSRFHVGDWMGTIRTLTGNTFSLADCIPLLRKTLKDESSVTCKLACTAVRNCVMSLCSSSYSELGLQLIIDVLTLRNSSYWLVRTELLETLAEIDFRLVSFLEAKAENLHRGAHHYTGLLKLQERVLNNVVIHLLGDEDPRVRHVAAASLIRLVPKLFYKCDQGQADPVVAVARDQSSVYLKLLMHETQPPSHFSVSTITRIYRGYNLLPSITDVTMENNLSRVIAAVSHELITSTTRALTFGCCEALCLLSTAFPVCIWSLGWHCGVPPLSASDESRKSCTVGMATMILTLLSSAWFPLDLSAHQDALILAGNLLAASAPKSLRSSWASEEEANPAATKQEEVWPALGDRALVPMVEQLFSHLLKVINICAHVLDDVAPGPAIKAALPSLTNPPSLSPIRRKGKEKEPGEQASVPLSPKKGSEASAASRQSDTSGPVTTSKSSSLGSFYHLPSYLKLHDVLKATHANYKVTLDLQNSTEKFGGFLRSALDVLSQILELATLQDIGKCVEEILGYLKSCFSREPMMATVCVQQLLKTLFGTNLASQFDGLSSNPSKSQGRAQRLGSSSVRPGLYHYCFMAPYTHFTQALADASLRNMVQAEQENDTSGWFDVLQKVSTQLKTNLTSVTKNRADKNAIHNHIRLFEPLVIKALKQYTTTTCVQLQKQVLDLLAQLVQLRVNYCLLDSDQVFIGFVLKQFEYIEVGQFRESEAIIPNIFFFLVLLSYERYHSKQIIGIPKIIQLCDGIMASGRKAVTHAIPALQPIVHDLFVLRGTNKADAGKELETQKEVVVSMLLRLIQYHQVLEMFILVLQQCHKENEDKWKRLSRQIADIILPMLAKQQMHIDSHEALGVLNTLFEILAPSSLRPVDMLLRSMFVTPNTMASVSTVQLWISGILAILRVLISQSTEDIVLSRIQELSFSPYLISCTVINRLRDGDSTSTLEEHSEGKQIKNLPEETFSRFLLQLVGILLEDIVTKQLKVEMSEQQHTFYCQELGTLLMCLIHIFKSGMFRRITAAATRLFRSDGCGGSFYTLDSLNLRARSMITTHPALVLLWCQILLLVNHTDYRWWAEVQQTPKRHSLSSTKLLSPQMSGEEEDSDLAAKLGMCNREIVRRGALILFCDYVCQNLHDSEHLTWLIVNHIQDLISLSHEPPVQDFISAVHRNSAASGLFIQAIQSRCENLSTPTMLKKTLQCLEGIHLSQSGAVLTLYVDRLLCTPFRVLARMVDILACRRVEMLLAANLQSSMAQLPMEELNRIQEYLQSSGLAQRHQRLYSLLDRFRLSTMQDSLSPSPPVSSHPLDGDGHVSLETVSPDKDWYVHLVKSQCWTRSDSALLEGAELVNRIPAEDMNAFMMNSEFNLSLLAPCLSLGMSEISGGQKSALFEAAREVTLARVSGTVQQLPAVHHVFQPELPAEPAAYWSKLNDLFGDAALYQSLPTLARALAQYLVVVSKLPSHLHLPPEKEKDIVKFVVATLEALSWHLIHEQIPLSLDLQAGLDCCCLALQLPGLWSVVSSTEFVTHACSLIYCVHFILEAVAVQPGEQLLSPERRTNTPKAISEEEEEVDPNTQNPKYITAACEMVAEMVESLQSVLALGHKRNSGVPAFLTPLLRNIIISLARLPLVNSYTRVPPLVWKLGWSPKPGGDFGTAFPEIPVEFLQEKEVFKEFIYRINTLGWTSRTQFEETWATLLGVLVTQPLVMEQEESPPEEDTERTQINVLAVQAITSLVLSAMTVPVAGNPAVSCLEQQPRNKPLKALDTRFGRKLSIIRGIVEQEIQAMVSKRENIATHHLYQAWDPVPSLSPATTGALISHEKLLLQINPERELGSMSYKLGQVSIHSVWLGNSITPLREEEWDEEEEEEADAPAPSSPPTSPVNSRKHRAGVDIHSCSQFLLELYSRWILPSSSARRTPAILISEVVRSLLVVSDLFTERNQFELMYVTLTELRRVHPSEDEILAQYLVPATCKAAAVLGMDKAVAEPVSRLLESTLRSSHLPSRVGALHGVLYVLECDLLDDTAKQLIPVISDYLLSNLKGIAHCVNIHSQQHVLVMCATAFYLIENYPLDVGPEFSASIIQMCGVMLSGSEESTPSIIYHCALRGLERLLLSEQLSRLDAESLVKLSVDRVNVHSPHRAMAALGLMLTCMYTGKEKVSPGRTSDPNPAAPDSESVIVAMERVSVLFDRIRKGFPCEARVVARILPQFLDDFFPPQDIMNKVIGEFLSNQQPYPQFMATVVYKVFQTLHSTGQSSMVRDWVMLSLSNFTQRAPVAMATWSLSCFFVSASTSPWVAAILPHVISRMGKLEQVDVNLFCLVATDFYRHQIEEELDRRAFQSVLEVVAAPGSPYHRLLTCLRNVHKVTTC

This test addresses Huntingtin (Homo sapiens) (UniProt P42858). In words: mutant huntingtin-calmodulin interaction inhibitors – biochemical, AlphaScreen, primary screen (AID 1671202).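 Further: 0% = both proteins with DMSO and 100% = one protein alone.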 To be noted: AlphaScreen His-mHTT/GST-CaM binding, luminescence; at 15 µM, stronger effect = higher value. A general note: Alpha assays give light when donor and acceptor beads are brought close together.
What is called inhibition is the change of the read-out against control, counted positive when it falls. `Cc1ccc(Cc2c(C)nc(C)nc2N2CCN(C(=O)c3ccccc3)CC2)cc1`: the inhibition was 11.3% (inactive).
On to `CCCNc1cc(N2CCCC(CCC(=O)N3CCN(CCC)CC3)C2)ncn1` (configuration not stated), for which the inhibition is 5.87% (inactive).
Then `Nc1c(C(=O)Nc2ccccc2I)sc2nc(-c3cccs3)ccc12`, with -8% (inactive).
With `CCN(CC)CCCNc1c(CCC#N)c(C)c(C#N)c2nc3ccccc3n12`, the inhibition is 4% (inactive).
Then `CCCc1cc2c(=O)c(-c3ccc4c(c3)OCO4)c(CC)oc2cc1OC(=O)CC`, with -12.9% (inactive); and `O=C1/C(=C/c2ccc3c(c2)OCO3)CCC/C1=C\c1ccc2c(c1)OCO2`, with 58% (active); and `Cc1cc2c(cc1C)NC(c1ccc(Cl)s1)C1=C(CC(C)(C)CC1=O)N2` (configuration not stated), with 51% (active).
In the case of `CCCn1c(C2CCN(C(=O)CCC3CCCC3)C2)nc2cccnc21` (configuration not stated) it was 19.8% (inactive); in that of `O=C(COc1ccc(Br)cc1)Nc1ccc2c(c1)OCO2`, 0.4% (inactive).
In the case of `Cc1ccc(CNC(=O)CCC(=O)N2CCCn3nc(C)cc32)cc1` it was 1.63% (inactive).
On to `CCN(CC(O)COC12CC3CC(CC(C3)C1)C2)C1CCCCC1` (configuration not stated), for which the inhibition is -6.1% (inactive).
In the case of `COc1ccc(O)c(C(=O)CC(=O)c2cccc(F)c2)c1` it was 58.1% (active); in that of `O=C(NCc1ccc(F)cc1)c1cccc(N2CCNC(c3ccccc3)C2)n1` (configuration not stated), 44.2% (inactive).
In the case of `O=C1c2cccc(N3CCCCC3)c2C(=O)c2cccc(Cl)c21` it was 98% (active); in that of `CCN1CCC2(CC1)N=C(c1ccccc1O)CC(c1ccc(C)cc1)N2` (configuration not stated), 51.5% (active).
In the case of `COC(=O)Nc1nc(CC(=O)NCc2ccco2)cs1` it was -3.8% (inactive); in that of `Cc1ccc2c(c1)C(=O)NC1(CCN(C(=O)c3ccc(C(F)(F)F)cc3)CC1)N2C`, 4.4% (inactive); in that of `O=C(NCc1ccc(F)cc1)C1CCN(c2cnn(Cc3ccccc3)c(=O)c2)CC1`, 2.29% (inactive).
`O=C(NCc1ccco1)C1CN(S(=O)(=O)c2cccs2)CC12CCCCC2` (configuration not stated): the inhibition is 2.15% (inactive).
Then `N#Cc1ccc(Sc2nc3ccccc3o2)c([N+](=O)[O-])c1`, with 12% (inactive).
In the case of `O=C1NC(=O)/C(=C\c2ccc(-c3cccc(Cl)c3)o2)S1` it was 58% (active); in that of `COc1ccc(-c2ccc(CN3C(C(C)C)C(=O)N(Cc4cn(CC5CCCCC5)nn4)CCS3(=O)=O)cc2)cn1` (configuration not stated), 29.4% (inactive).
In the case of `O=C(NC1CCCC1)C1CCNCC1`, the inhibition was -0.4% (inactive).
For the molecule `COc1ccc(NC(=O)N2CCC(Cc3ccccc3)CC2)cc1`, the inhibition was -3.2% (inactive).
For `O=C(Nc1c2c(nn1-c1ccc(Cl)cc1)CSC2)c1cccc(Br)c1`, the inhibition was 50% (active).
In the case of `CCOC(=O)N1CCN(Cc2nc(-c3ccc(N4CCCCCC4)nc3)no2)CC1` it was 78.7% (active); in that of `COc1ccccc1Oc1ncnc2scc(-c3ccc(F)cc3)c12`, -1% (inactive); in that of `COc1ccc([C@@H]2C[C@H](c3ccccc3)Oc3cc(OC)ccc32)cc1`, -9.3% (inactive).
In the case of `O=C(NCc1ccc(F)cc1)c1ccc2c(c1)NC(=O)C(N1CCCCC1)S2` (configuration not stated), the inhibition was -10% (inactive).
As for `CC(C)n1c(C2CCN(S(=O)(=O)Cc3ccc(F)cc3Cl)C2)nc2ccncc21` (configuration not stated), the inhibition is 9.49% (inactive).
Then `COc1cccc(N=Cc2cc(Br)ccc2O)c1`, with 13% (inactive); and `CN(CC(=O)N1N=C(c2cccs2)CC1c1ccccc1F)C(=O)C1CCCC1` (configuration not stated), with 23% (inactive).
In the case of `O=C(Cc1c(C(=O)O)[nH]c2ccc(Cl)cc12)Nc1cccc(Cl)c1` it was 14% (inactive); in that of `CCn1cc2c3c(cccc31)CN(C(=O)Nc1cc(C)ccc1OC)CC2`, 60.9% (active).
Then `O=C(COc1ccccc1)Nc1nc2ccccc2s1`, with -8.3% (inactive); and `CC1=C(C#N)c2nc(N)c(C#N)c(C)c2/C1=C/c1ccccc1[N+](=O)[O-]`, with 16% (inactive).
`COc1ccc2c(c1)c(=O)oc1c(C)c(OCc3ccc(C(=O)O)o3)ccc12`: the inhibition is 4% (inactive).
In the case of `CCOc1ccc(NC(=O)C2CCC(N3C(=O)c4ccccc4C3=O)CC2)cc1` (configuration not stated) it was 2.4% (inactive); in that of `COc1ccc(NC(=O)CN2C(=O)C(c3ccccc3)=NC23CCCCCC3)cc1OC`, -0.13% (inactive).
Then `Cc1ccc(C)c(NC(=O)N2CCc3c(c(COCc4cccc(F)c4)nn3C)C2)c1`, with 23.8% (inactive).
Then `CCN(CCCNC(=O)C1CC(=O)N(C2CCCCCCC2)C1)c1cccc(C)c1` (configuration not stated), with 53% (active); and `O=C(Nc1ccc([N+](=O)[O-])cc1)C12CC3CC(C1)CC(c1ccccc1)(C3)C2`, with 14.9% (inactive); and `Cc1cc(C)cc(C(=O)N2CCC(COc3ccccc3C(=O)NC3CC3)CC2)c1`, with 9.35% (inactive).
For the molecule `Cc1ccc(NC(=O)c2cnn3c2NC(c2ccco2)CC3C(F)(F)F)cc1C` (configuration not stated), the inhibition was -4% (inactive).
In the case of `O=C(CSc1nnc(NC(=O)c2ccc(Cl)c(Cl)c2)s1)NCc1ccco1` it was -5.3% (inactive).
Turning to `N#Cc1ccc(C(=O)N2CCCC(c3ccnc(Nc4ccccc4)n3)C2)cc1` (configuration not stated), the inhibition is -5.02% (inactive).
For `c1ccc(-n2ncc(-c3nn[nH]n3)n2)cc1`, the inhibition is 59% (active) and -6.45% (inactive).
In the case of `Cc1ccc(S(=O)(=O)NCC2CCN(C(=O)Oc3ccccc3)CC2)s1` it was -6.7% (inactive); in that of `O=C(NC(n1cnc2c(Cl)ncnc21)C(Cl)(Cl)Cl)c1ccccc1` (configuration not stated), -3% (inactive).
`CN(Cc1ccccc1F)c1cc2c(c3c1ccn3C)C1CCC2O1` (configuration not stated): the inhibition is 75.9% (active).
As for `CCOc1ccc(CC(=O)N2CC3CC2CC3NC(=O)c2ccccc2)cc1` (configuration not stated), the inhibition is 5.36% (inactive).
Turning to `Brc1ccc(Nc2nc(-c3ccc4c(c3)OCO4)cs2)nc1`, the inhibition was -1.1% (inactive).
Then `CCC(C)NC(=O)Cn1cnc2c(oc3ccccc32)c1=O` (configuration not stated), with -6.1% (inactive); and `COc1cc(CNc2cc(C)cc(C)c2)c([N+](=O)[O-])cc1OC`, with 75% (active); and `COc1cccc(C=C2Oc3c(ccc(O)c3CN3CC4CC(C3)c3cccc(=O)n3C4)C2=O)c1` (configuration not stated), with 32.3% (inactive).
Then `COc1cccc(CN2COc3ccc4c(c3C2)OC(=Cc2ccc(OC)c(OC)c2OC)C4=O)c1`, with 35.7% (inactive); and `COc1ccc(C2=NN(C(=O)CCC(=O)O)C(c3ccc(F)cc3)C2)cc1OC` (configuration not stated), with -2.9% (inactive).
Consider `Clc1ccc(Cl)c(-c2ccc(CNC3CC3)o2)c1`, for which the inhibition was -25.6% (inactive).
In the case of `CC(C)Cn1cc(C(=O)NC2CCCCCC2)c2c3ccccc3n(C)c2c1=O`, the inhibition is 1% (inactive).
Then `CC1CCN(CCNC(=O)CN2C(=O)C3CCCN3C(=O)c3ccc(F)cc32)CC1` (configuration not stated), with 1.11% (inactive).
As for `Cc1ccc(NC(=O)CC2COc3ccc(Cl)cc3NC2=O)cc1Cl` (configuration not stated), the inhibition was 92.5% (active).
As for `COc1ccc(C2CC(c3cccc(F)c3)=NN2C(=O)CN2CCCCC2)cc1` (configuration not stated), the inhibition is 36.7% (inactive).
`CCOc1cc(/C=C2\C(=O)NC(=O)N(c3ccc(F)cc3)C2=O)ccc1O`: the inhibition is 5% (inactive).
Then `O=C(Nc1cc(Cl)ccc1O)c1nn2c(c1Cl)NC(c1cccs1)CC2C(F)(F)F` (configuration not stated), with 90% (active); and `COc1cc(C2NC(C(=O)O)CS2)ccc1O` (configuration not stated), with -7% (inactive); and `COc1cc(/C=C2/SC(=O)NC2=O)cc(Br)c1O`, with 7% (inactive).
In the case of `COc1ccc(C(CC(=O)N2CCN(c3ccccc3)CC2)c2c(O)cc(OC)cc2OC)cc1` (configuration not stated) it was 34.4% (inactive); in that of `O=C(CSc1nnc(-c2ccco2)c(-c2ccco2)n1)Nc1ccc(Br)cc1`, 79% (active).
For `O=C1CSC(c2ccc(F)cc2)N1c1ccc(Br)cc1` (configuration not stated), the inhibition was -18% (inactive).
In the case of `O=C(Nc1nnc(Cc2cccs2)o1)c1ccc(Cl)cc1Cl` it was 6% (inactive); in that of `CCCCCCN1C[C@H](O)[C@@H](n2cc(C3CC3)nn2)C[C@@H]1c1ccc(Cl)cc1`, 72.7% (active).
Then `CC(Cc1c[nH]c2ccccc12)NC(=O)c1ccncc1` (configuration not stated), with 2.9% (inactive) and 3% (inactive); and `CCCCC(=O)Nc1c2c(nn1-c1ccc([N+](=O)[O-])cc1)CS(=O)(=O)C2`, with -1% (inactive); and `O=C(Nc1ccccc1-c1nc2ccccc2[nH]1)c1ccccc1Cl`, with 45.7% (inactive).
In the case of `CCOc1ccccc1NC(=O)N1CCC2(CC1)c1cccn1-c1ccc(C)cc1N2CC` it was 50.5% (active); in that of `CCCNC(=O)c1nn2c(c1Cl)NC(c1ccc(Cl)cc1)CC2C(F)(F)F` (configuration not stated), 9% (inactive); in that of `O=C(/C(=C1\Nc2ccc([N+](=O)[O-])cc2N1)[N+](=O)[O-])N1CCCCC1`, 8% (inactive).
In the case of `O=C(CSc1nc2ccsc2c(=O)n1Cc1ccccc1F)NC1CCCC1`, the inhibition is -3% (inactive).
Then `COc1ccccc1C(=O)N1CCc2nc(-c3ccc(Cl)cc3)ncc2C1`, with 9.54% (inactive); and `Fc1cnc(N2CCOCC2)nc1NCc1ccccc1`, with 0.7% (inactive).
Then `Cc1cc(OC(=O)C=Cc2ccccc2)c([N+](=O)[O-])c(=O)[nH]1`, with 7.1% (inactive); and `O=C1NC(=O)/C(=C\c2ccc(OCc3ccc([N+](=O)[O-])cc3)c(Br)c2)N1`, with 10% (inactive).
Regarding `Cc1noc(C)c1S(=O)(=O)N1CCC(CC(=O)N2CCN(C(=O)C3CC3)CC2)CC1`, the inhibition was 5.24% (inactive).
On to `O=C(COc1ccc(Br)cc1)Nc1ccccc1C(F)(F)F`, for which the inhibition is -57% (inactive).
In the case of `CCCCN1C(=O)C(C)(C(=O)Nc2cccc(OC)c2)Oc2cccnc21` (configuration not stated) it was 4.7% (inactive); in that of `COc1ccc(C2CC(c3ccc(C)cc3)Nc3nc(N)nn32)cc1` (configuration not stated), 11.1% (inactive).
In the case of `COc1ccc(-c2csc(=Nc3ccccc3)n2C)cc1` it was 29% (inactive).
In the case of `Cc1ccc2oc(C3Nc4ccccc4NC4=C3C(=O)CC(c3cccs3)C4)cc(=O)c2c1` (configuration not stated) it was 4.8% (inactive) and 92% (active).
As to `CSC1=C(C#N)C(c2cccs2)CC(=O)N1` (configuration not stated), the inhibition was -7.7% (inactive).
Then `CN(C)CCn1c2c(c(SCC(=O)Nc3ccccc3C(F)(F)F)nc1=O)CCC2`, with 0% (inactive); and `COc1ccc(-n2ncc3c(N4CCc5ccccc54)ncnc32)cc1`, with 11% (inactive).
`CN(C(=O)c1ccccn1)C1(C(=O)NC2CCCC2)CCCCC1`: the inhibition was -4% (inactive).
In the case of `CCC(=O)Nc1cccc(NC(=O)c2ccc(C(C)C)cc2)c1` it was 0.3% (inactive); in that of `Cn1cc(C(NS(=O)(=O)c2ccc(Cl)cc2)C(Cl)(Cl)Cl)c2ccccc21` (configuration not stated), 77% (active); in that of `Cc1cccc(-c2cc3n(n2)CCCN(C(=O)C(C)Oc2ccccc2)C3)c1` (configuration not stated), 42.9% (inactive).
In the case of `CC(NC(=O)CN1CCOCC1)C1CC1` (configuration not stated), the inhibition was -8.9% (inactive).
`COc1ccc(Cl)cc1C(=O)N1CCc2c(nc3cc[nH]n3c2=O)C1`: the inhibition is 9.45% (inactive).

The values are drawn from PubChem BioAssay AID1671202 (University of Kansas High Throughput Screening Laboratory, 2021).
